Experimental data reported in the supplement of paper PMC8728848.
The entries come from a sample that favours the strongest signals as a whole.

Experiments:
Assay in all cases: glycan array binding signal (z-score within array); higher = stronger binding
Conditions in all cases: glycan notation: IUPAC condensed, linker removed
[1] = target: Fuc(a1-2)Gal(b1-3)GalNAc(b1-4)[Neu5Ac(a2-3)]Gal(b1-4)Glc
In short: (§1)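 The Consortium for Functional Glycomics database supplied 3228 glycan arrays, of which those lacking an available protein sequence were dropped. The binding signal, a within-array Z-score, was averaged across arrays of the same protein sequence and across linkers. Negative scores can be read as non-binding.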

[2] = target: Fuc(a1-2)Gal(b1-4)[Fuc(a1-3)]GlcNAc
In short: as §1

[3] = target: Fuc(a1-2)Gal(b1-4)[Fuc(a1-3)]GlcNAc(b1-3)Gal(b1-4)[Fuc(a1-3)]GlcNAc
In short: as §1

[4] = target: Fuc(a1-3)[Gal3S(b1-4)]GlcNAc
In short: as §1

[5] = target: Fuc(a1-3)[Gal3S(b1-4)]GlcNAc6S
In short: as §1

[6] = target: Gal(a1-3)Gal(b1-3)GlcNAc
In short: as §1

[7] = target: Gal(a1-3)Gal(b1-4)[Fuc(a1-3)]GlcNAc
In short: as §1

[8] = target: Gal(a1-3)GalNAc
In short: as §1

[9] = target: Gal3S(b1-4)Glc
In short: as §1

[10] = target: Gal3S6S(b1-4)GlcNAc
In short: as §1

[11] = target: Gal4S6S(b1-4)GlcNAc
In short: as §1

[12] = target: GlcNAc3Prop(b1-4)GlcNAc
In short: as §1

[13] = target: Kdn(a2-3)Gal(b1-4)GlcNAc
In short: as §1

[14] = target: Man(a1-2)Man(a1-3)[Man(a1-2)Man(a1-6)]Man(a1-6)[Man(a1-2)Man(a1-2)Man(a1-3)]Man
In short: as §1

[15] = target: Neu5Ac(a2-3)Gal
In short: as §1

[16] = target: Neu5Ac(a2-3)Gal(b1-3)GalNAc(b1-4)[Neu5Ac(a2-3)]Gal(b1-4)Glc
In short: as §1

[17] = target: Neu5Ac(a2-3)Gal(b1-3)GlcNAc6S
In short: as §1

[18] = target: Neu5Ac(a2-3)Gal(b1-3)[Neu5Ac(a2-3)Gal(b1-4)]GlcNAc
In short: as §1

[19] = target: Neu5Ac(a2-3)Gal(b1-4)GlcNAc(b1-2)Man(a1-3)[GlcNAc(b1-2)Man(b1-4)GlcNAc(b1-2)Man(a1-6)]Man(b1-4)GlcNAc(b1-4)GlcNAc
In short: as §1

[20] = target: Neu5Ac(a2-3)Gal(b1-4)GlcNAc6S
In short: as §1

[21] = target: Neu5Ac(a2-3)Gal6S(b1-4)[Fuc(a1-3)]GlcNAc
In short: as §1

[22] = target: Neu5Ac(a2-3)[GalNAc(b1-4)]Gal(b1-4)GlcNAc
In short: as §1

[23] = target: Neu5Ac(a2-3)[Neu5Ac(a2-6)]GalNAc
In short: as §1

[24] = target: Neu5Ac(a2-6)Gal(b1-4)GlcNAc(b1-3)Gal(b1-4)[Fuc(a1-3)]GlcNAc(b1-3)Gal(b1-4)[Fuc(a1-3)]GlcNAc
In short: as §1

[25] = target: Neu5Ac(a2-6)GalNAc(b1-4)GlcNAc
In short: as §1

[26] = target: Neu5Ac9Ac(a2-6)Gal(b1-4)GlcNAc
In short: as §1

[27] = target: Neu5Gc(a2-3)Gal(b1-4)GlcNAc
In short: as §1

B1: MIC1 (Toxoplasma gondii), O00834 (protein)
chain: MGQALFLTVLLPVLFGVGPEAYGEASHSHSPASGRYIQQMLDQRCQEIAAELCQSGLRKMCVPSSRIVARNAVGITHQNTLQWRCFDTASLLESNQENNGVNCVDDCGHTIPCPGGVHRQNSNHATRHEILSKLVEEGVQRFCSPYQASANKYCNDKFPGTIARRSKGFGNNVEVAWRCYEKASLLYSVYAECASNCGTTWYCPGGRRGTSTELDKRHYTEEEGIRQAIGSVDSPCSEVEVCLPKDENPPLCLDESGQISRTGGGPPSQPPEMQQPADRSDERGGGKEQSPGGEAQPDHPTKGGNIDLPEKSTSPEKTPKTEIHGDSTKATLEEGQQLTLTFISTKLDVAVGSCHSLVANFLDGFLKFQTGSNSAFDVVEVEEPAGPAVLTIGLGHKGRLAVVLDYTRLNAALGSAAYVVEDSGCSSSEEVSFQGVGSGATLVVTTLGESPTAVSA
[1]
  glycan array binding signal (z-score): -0.232
[2]
  glycan array binding signal (z-score): -0.213
[3]
  glycan array binding signal (z-score): -0.138
[4]
  glycan array binding signal (z-score): -0.041
[5]
  glycan array binding signal (z-score): -0.233
[6]
  glycan array binding signal (z-score): -0.059
[7]
  glycan array binding signal (z-score): -0.014
[8]
  glycan array binding signal (z-score): -0.139
[9]
  glycan array binding signal (z-score): -0.149
[10]
  glycan array binding signal (z-score): -0.228
[11]
  glycan array binding signal (z-score): -0.218
[12]
  glycan array binding signal (z-score): -0.196
[13]
  glycan array binding signal (z-score): -0.256
[14]
  glycan array binding signal (z-score): -0.307
[15]
  glycan array binding signal (z-score): -0.068
[16]
  glycan array binding signal (z-score): -0.19
[17]
  glycan array binding signal (z-score): 0.131
[18]
  glycan array binding signal (z-score): 4.31
[19]
  glycan array binding signal (z-score): 3.01
[20]
  glycan array binding signal (z-score): 6.25
[21]
  glycan array binding signal (z-score): -0.178
[22]
  glycan array binding signal (z-score): 5.43
[23]
  glycan array binding signal (z-score): -0.313
[24]
  glycan array binding signal (z-score): -0.268
[25]
  glycan array binding signal (z-score): -0.152
[26]
  glycan array binding signal (z-score): -0.294
[27]
  glycan array binding signal (z-score): 9.71
